# From PubChem BioAssay AID504333 (National Center for Advancing Translational Sciences (NCATS), 2011)
# Out of some 360,000 compounds screened, about 16,000 (4.4%) were called active. Where a call stands in place of a potency, no number is given. Roughly 9% stayed inconclusive and do not appear here. The call rests on the fitted dose curve; in most records, active means well fitted inhibition curve with a large enough effect; inconclusive means small, poorly fitted or top-dose-only effect; inactive means no such curve, though single readings can be large or run the other way. Only a selection was taken, and actives are over-represented in it overall.
# Biological target: Bromodomain adjacent to zinc finger domain protein 2B (Homo sapiens) (UniProt Q9UIF8)
# Sequence (Q9UIF8 whole entry, looked up, the tested form may be a part): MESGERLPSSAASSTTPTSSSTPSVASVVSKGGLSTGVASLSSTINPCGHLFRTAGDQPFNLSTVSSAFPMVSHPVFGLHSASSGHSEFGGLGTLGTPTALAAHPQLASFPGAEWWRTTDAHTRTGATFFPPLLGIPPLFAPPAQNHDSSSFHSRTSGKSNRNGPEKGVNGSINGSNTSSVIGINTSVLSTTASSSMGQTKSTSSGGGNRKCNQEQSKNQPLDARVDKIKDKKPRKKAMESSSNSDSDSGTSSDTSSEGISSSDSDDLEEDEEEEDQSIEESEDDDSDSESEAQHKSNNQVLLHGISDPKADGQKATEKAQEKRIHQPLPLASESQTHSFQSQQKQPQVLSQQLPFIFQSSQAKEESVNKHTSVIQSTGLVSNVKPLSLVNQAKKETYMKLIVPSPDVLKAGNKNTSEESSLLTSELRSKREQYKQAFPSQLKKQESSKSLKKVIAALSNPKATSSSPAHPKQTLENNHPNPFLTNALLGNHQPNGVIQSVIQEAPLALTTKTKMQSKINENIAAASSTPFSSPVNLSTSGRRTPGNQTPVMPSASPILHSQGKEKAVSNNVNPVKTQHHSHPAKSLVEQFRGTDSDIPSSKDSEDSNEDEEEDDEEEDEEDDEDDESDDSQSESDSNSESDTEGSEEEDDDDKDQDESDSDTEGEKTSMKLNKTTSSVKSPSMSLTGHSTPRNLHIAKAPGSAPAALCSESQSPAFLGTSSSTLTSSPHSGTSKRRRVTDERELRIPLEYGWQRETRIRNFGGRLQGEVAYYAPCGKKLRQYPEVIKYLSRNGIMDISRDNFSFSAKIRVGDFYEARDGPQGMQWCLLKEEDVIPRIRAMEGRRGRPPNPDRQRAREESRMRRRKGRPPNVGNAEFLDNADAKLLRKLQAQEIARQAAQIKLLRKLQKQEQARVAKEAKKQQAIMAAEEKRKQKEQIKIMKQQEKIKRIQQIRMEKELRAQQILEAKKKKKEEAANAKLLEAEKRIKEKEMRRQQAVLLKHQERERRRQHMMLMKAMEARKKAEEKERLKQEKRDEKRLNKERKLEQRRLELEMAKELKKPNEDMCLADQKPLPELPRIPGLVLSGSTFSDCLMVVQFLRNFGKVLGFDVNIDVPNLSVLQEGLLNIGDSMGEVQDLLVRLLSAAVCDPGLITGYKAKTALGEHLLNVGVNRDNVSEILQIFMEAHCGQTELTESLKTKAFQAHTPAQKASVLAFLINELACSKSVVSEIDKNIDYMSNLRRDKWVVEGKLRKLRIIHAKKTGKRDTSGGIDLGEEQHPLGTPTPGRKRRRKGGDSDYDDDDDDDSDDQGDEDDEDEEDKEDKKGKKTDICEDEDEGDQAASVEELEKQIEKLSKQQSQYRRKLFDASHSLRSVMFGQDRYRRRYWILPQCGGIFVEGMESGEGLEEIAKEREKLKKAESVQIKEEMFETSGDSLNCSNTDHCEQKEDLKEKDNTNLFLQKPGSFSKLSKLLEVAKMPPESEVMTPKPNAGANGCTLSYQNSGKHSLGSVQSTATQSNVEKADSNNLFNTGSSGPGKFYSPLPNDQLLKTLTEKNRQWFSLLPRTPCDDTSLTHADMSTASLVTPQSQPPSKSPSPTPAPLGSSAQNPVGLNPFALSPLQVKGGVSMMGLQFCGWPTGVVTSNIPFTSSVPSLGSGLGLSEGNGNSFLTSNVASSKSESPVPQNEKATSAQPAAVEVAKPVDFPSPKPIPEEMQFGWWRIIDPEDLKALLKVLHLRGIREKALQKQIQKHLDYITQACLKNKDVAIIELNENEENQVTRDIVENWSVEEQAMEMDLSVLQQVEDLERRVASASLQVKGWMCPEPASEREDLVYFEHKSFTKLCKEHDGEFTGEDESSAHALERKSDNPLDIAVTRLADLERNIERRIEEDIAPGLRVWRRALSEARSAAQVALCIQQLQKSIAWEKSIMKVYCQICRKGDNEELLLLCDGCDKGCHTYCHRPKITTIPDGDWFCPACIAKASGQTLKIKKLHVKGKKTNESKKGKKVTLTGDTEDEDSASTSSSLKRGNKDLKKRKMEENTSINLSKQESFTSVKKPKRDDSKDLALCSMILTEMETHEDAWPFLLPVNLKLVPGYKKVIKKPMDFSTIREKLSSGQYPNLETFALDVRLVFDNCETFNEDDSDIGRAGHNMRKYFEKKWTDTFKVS
# Test: qHTS Assay for Inhibitors of BAZ2B; further: nearly all actives have a fitted effect of over 60% in size
# Settings: AlphaScreen BAZ2B-H3K14Ac peptide displacement; series mostly up to 114 µM
# In short: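 AlphaScreen luminescence quantifies BAZ2B engagement of H3K14Ac peptide; the protein and biotinylated peptide are both at 50 nM final, buffer PBS pH 7.4 with 0.01% Tween-20, all steps at room temperature.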
# Potency means the concentration at half of the fitted maximal effect.
row,Structure (SMILES),Potency
1,COc1cc(Nc2nc(-c3ccc(OC)c(OC)c3)nc3ccccc23)cc(OC)c1,inactive
2,CC(=O)Nc1cc(C(=O)NCc2ccc(F)cc2Cl)ccc1Sc1ccc(Cl)cc1,inactive
3,COc1cc(CC(=O)Nc2nc(-c3ccc(F)c(F)c3)cs2)cc(OC)c1OC,inactive
4,CNC(=O)C(=O)N/N=C/c1ccccn1,39.8 µM (active)
5,COc1cccc(S(=O)(=O)NCc2ccc(C(=O)NCc3ccccn3)cc2)c1,inactive
6,CCCN(CCC)S(=O)(=O)c1ccc(C(=O)Nc2sc3c(c2C(=O)OC)CCN(CC)C3)cc1,inactive
7,COc1ccc(/C=C2\SC(=S)N(CC(=O)NNC(=O)c3ccncc3)C2=O)cc1,inactive
8,O=C1CN(C(=O)Nc2ccccc2C(F)(F)F)C(c2ccccc2)c2c(sc3c2CCCC3)N1 (stereo not drawn),inactive
9,Oc1c(CN2CCN(c3ccc(F)cc3)CC2)cc(Cl)c2cccnc12,22.4 µM (active)
10,COc1ccc(-c2nc3c(c(SCC(=O)Nc4ccc(C(=O)O)cc4)n2)Cc2ccccc2O3)cc1,8.91 µM (active)
11,Cc1cccc(C(=O)N2CCc3c([nH]c4ccccc34)C2CC(C)C)n1 (stereo not drawn),inactive
12,O=C(NCc1ccccc1Cl)C1=Cc2cc(Br)ccc2OC1,inactive
13,Cc1ccc(C(=O)N/N=C\c2cc(Br)c(Br)o2)cn1,50.1 µM (active)
14,Cc1cccc(-n2ccnc2SCC(=O)Nc2cccc3ccccc23)c1C,14.1 µM (active)
15,Cc1ccc(NC(=O)CSc2nc(CSc3ccc(C)cc3)cc(=O)[nH]2)cc1,inactive
16,N#Cc1c(-c2ccc(Cl)cc2)c2c([nH]c1=S)CCCC2,inactive
17,COc1ccc(CNC(=O)/C(C#N)=C/c2cccc(OC)c2OC)cc1,inactive
18,CCc1nnc(NS(=O)(=O)c2ccc(NS(=O)(=O)c3ccccc3)cc2)s1,inactive
19,O=C(CSCc1cnn(-c2ccccc2)c1-n1cccc1)NCc1ccccc1Br,inactive
20,CCOC(=O)c1cc(NC(=O)c2ccc(F)cc2)c(=O)n2c1oc1ccccc12,inactive
21,O=C(NCC(c1ccc(Cl)cc1)N1CCOCC1)c1ccccc1F (stereo not drawn),inactive
22,COc1ccc(NC(=O)N2CCC(Cc3ccccc3)CC2)cc1,inactive
23,Cc1ccc(-n2ncc3c(NCCCn4ccnc4)ncnc32)cc1Cl,44.7 µM (active)
24,CCOC(=O)C1CCN(c2ncnc3c2c(-c2ccccc2)cn3-c2cccc(C)c2)CC1,inactive
25,Cc1ccccc1NC(=O)c1ccccc1NS(=O)(=O)c1cccc2cccnc12,inactive

row,Structure (SMILES),Potency
1,CC(C)(C)OC(=O)NCCCCCNC(=O)c1nc[nH]c1C(=O)NCc1ccccc1,inactive
2,COc1ccc(NC(=O)COCc2cc(-c3ccco3)on2)cc1,inactive
3,CC(C)(C)c1ccc(NC(=O)COC(=O)CCc2nc3ccccc3c(=O)[nH]2)cc1,inactive
4,O=C(CSc1nc2c(c(=O)[nH]1)CN(Cc1ccc3c(c1)OCO3)CC2)Nc1cc(F)ccc1F,inactive
5,COc1ccc2c(c1)Cc1sc(NC(=O)c3ccccc3Br)nc1-2,inactive
6,Nc1ccc(C(=O)NCc2ccccc2)cc1,inactive
7,CSc1ccc(/C=N/NC(=O)c2cccc(Cl)c2)cc1,inactive
8,COC(=O)Cc1ccc(NC(=S)NCc2ccco2)cc1,inactive
9,COc1ccc(-c2c(C#Cc3ccccc3)c3ccccc3n2C)cc1,inactive
10,COc1cccc(NC(=O)NCCN2CCCCC2)c1,inactive
11,O=C(Nc1nc2c(s1)CCCC2)c1ccccc1F,inactive
12,NNc1nc2c(Cl)cccc2s1,44.7 µM (active)
13,CC(CCCc1ccccc1)NC(=O)c1nn(-c2ccc(Cl)cc2)nc1CO (stereo not drawn),inactive
14,Cc1ccccc1C(=O)NC(=S)Nc1ccc(N2CCN(C(=O)c3ccccc3)CC2)cc1,inactive
15,CN(C(=O)COC(=O)c1nc(Cl)ccc1Cl)C1CCS(=O)(=O)C1 (stereo not drawn),inactive
16,Nc1ccccc1SC(C[N+](=O)[O-])c1ccccc1 (stereo not drawn),44.7 µM (active)
17,Oc1ccc(N=Cc2sc3ccccc3c2Cl)cc1,31.6 µM (active)
18,Cc1cc(/C=N/NC(N)=O)c(C)n1C1CCCCC1,50.1 µM (active)
19,CC(=O)c1sc(NC(=O)C2=NN(c3ccccc3)C(=O)CC2)nc1C,70.8 µM (active)
20,CCn1c(SCC(=O)Nc2ccc3c(c2)OCCO3)nnc1-c1ccncc1,inactive
21,O=C(c1ccc2ccccc2n1)N1CCN(c2ccccc2Cl)CC1,50.1 µM (active)
22,CCOC(=O)Cn1c(=O)n(C2CCCCC2)c2nc(-c3cccc(OC)c3)nc(C(N)=O)c21,inactive
23,Cc1ccc2cccc(NC(=O)c3cccc4ccccc34)c2n1,inactive
24,C=C(C)CNC(=S)N/N=C/c1ccccc1OCC(=O)O,inactive
25,CCCn1c(=N)n(CC(O)COc2ccccc2OC)c2ccccc21 (stereo not drawn),inactive

row,Structure (SMILES),Potency
1,Cc1c(CNC(C)c2ccccc2)c(C(=O)O)c(C)n1Cc1c(F)cccc1Cl (stereo not drawn),inactive
2,COc1cccc(Cn2c(CNS(=O)(=O)c3ccc(Cl)s3)nc3cccnc32)c1,inactive
3,CCC(=C/c1sc2ccc3ccccc3c2[n+]1C)/C=C1\Sc2ccc3ccccc3c2N1C,50.1 µM (active)
4,Cc1cc(C(=O)CSc2nc(N)cc(=O)[nH]2)c(C)n1Cc1ccco1,inactive
5,Cc1cccc(-n2c(N)c(C(=O)N3CCN(C)CC3)sc2=S)c1,inactive
6,CCOC(=O)c1c(S(=O)(=O)NCC(=O)Nc2ccc(Cl)c(C(F)(F)F)c2)c(C)n(C)c1C,inactive
7,O=C(NCc1ccc(Cl)cc1)c1cc2c(nc3sccn32)s1,inactive
8,CCC1(C)CC(=O)c2c(ccc3oc(C(=O)Nc4ccc(C(C)=O)cc4)c(C)c23)O1 (stereo not drawn),inactive
9,Cc1ccc(C(=O)Nc2cc3c(cc2N2CCCC2)n(C)c(=O)c(=O)n3C)cc1,inactive
10,CCN(CC)c1ccc(NC(=O)CN2C(=O)c3cccnc3Oc3ccc(Cl)cc32)c(C)c1,inactive
11,CCc1ccccc1NS(=O)(=O)c1ccc2nc(-c3ccccc3)[nH]c2c1,inactive
12,O=C(Nc1ccc(C(=O)O)c(O)c1)c1ccccc1,inactive
13,O=c1ccnc(Nc2ccc(Cl)cc2)[nH]1,inactive
14,Cc1ccc(NC(=S)Nc2ncccc2C)c(C)c1,44.7 µM (active)
15,Cc1ccc(C)c(N2CCN(C(=O)Cn3ncc4c(=O)oc5ccc(C)cc5c43)CC2)c1,inactive
16,Cc1nc2c(c(=O)n1Cc1ccco1)c1nc3ccccc3nc1n2Cc1ccccc1,56.2 µM (active)
17,Cc1cc(C)c(NC(=O)CN2C(=O)c3cccnc3Oc3ccc(Cl)cc32)c(C)c1,inactive
18,CC(C)(C)NC(=O)CSc1nc(-c2ccc(F)cc2)cc(C(F)(F)F)n1,inactive
19,Fc1ccccc1OCCCCn1cncn1,inactive
20,Cc1ccc(C(=O)O)cc1-c1ccc(/C=C2\SC(=O)N(CC(=O)Nc3ccc4c(c3)OCO4)C2=O)o1,11.2 µM (active)
21,Cc1cc(C)c2oc(C(=O)Nc3c(C(=O)Nc4ccccc4)oc4ccccc34)cc(=O)c2c1,inactive
22,COc1ccc(NC(=O)CN2CCCN(Cc3ccccc3)S2(=O)=O)cc1,inactive
23,C=C(C)C(=O)Nc1cccc(C2=NOC3(C2)C[C@H](C(N)=O)N(C(=O)C(c2ccccc2)c2ccccc2)C3)c1 (stereo partly drawn),25.1 µM (active)
24,CCOC(=O)Nc1ccc2c(c1)N(C(=O)CCCl)c1ccccc1[S@]2=O,inactive
25,COc1ccc(C(=O)Nc2cccc(C(=O)OCc3cc(=O)n4c5c(sc4n3)CCCC5)c2)cc1,inactive

row,Structure (SMILES),Potency
1,COC(=O)c1ccc(/C=N/NC(=O)C(=O)N2CCCCCC2)cc1,inactive
2,COc1ccc(OC)c(-n2nnc(-c3nc(-c4cc(OC)c(OC)c(OC)c4)no3)c2C)c1,inactive
3,COCn1c(COc2ccccc2)nc2ccccc21,inactive
4,Oc1ccccc1-c1nc(/C=C/c2ccc(F)cc2)no1,inactive
5,CC1CN(C(=O)N2CCC(C(=O)NCc3cccs3)CC2)c2ccccc2O1 (stereo not drawn),inactive
6,O=C(c1cccs1)c1cn(CCOc2ccc(Cl)cc2)c2ccccc12,inactive
7,Cc1nn2c(=O)cc(COC(=O)CNC(=O)c3ccc(F)cc3)nc2s1,inactive
8,Cc1cccc(Cn2c(CN3CCC(C(=O)NCc4ccccc4Cl)CC3)cc3ccccc32)c1,inactive
9,COc1cc(OC)cc(C(=O)Nc2cc3nn(-c4ccccc4)nc3cc2Cl)c1,inactive
10,CC(C)(C)c1ccc(Oc2ccc(N)cc2)cc1,39.8 µM (active)
11,COc1ccc(-c2cn3c(n2)sc2cc(C(=O)Nc4ccccc4F)ccc23)cc1,inactive
12,COc1ccc(Cl)cc1NC(=O)CCS(=O)(=O)c1cc2c(cc1C)NC(=O)CO2,inactive
13,COc1cc(Cl)c(NC(=O)CC(C)S(=O)(=O)c2cc3c(cc2C)NC(=O)CO3)c(OC)c1 (stereo not drawn),inactive
14,Brc1ccc(OCCn2ccnc2)cc1,inactive
15,Cc1ccc(C(=O)Nc2ccccc2F)cc1S(=O)(=O)N1CCOCC1,inactive
16,COc1ccc(/C=C(\C#N)C(=O)OCC(=O)N(C)C2CCS(=O)(=O)C2)cc1 (stereo not drawn),inactive
17,COc1ccc(CNC(=O)CS(=O)Cc2nc(-c3cccc(C)c3)oc2C)cc1 (stereo not drawn),inactive
18,Cc1ccc(CNC(=O)CSc2c3c(nc4cc(Cl)ccc24)CCCC3)cc1,inactive
19,COc1ccc(S(=O)(=O)N2CCCCC2)cc1C(=O)NC1CCS(=O)(=O)C1 (stereo not drawn),inactive
20,COc1cccc(OC)c1C(=O)NC(=S)NCc1ccco1,79.4 µM (active)
21,Cc1ccccc1Nc1scc(-c2ccc(Br)cc2)[n+]1-c1ccccc1C,11.2 µM (active)
22,COc1cccc(C(=O)NC2(C(F)(F)F)C(=O)Nc3c2c(=O)[nH]c(=O)n3-c2ccc(C)cc2)c1 (stereo not drawn),inactive
23,CSc1ccc(C2C(C(=O)Nc3ccccc3)=C(C)Nc3nc4ccccc4n32)cc1 (stereo not drawn),inactive
